# Reference: the supplement of paper PMC8387472
# Compound: Nc1cc(F)ccc1NC(=O)c1ccc(CNC(=O)/C=C/c2cccnc2)cc1 [Tucidinostat (Chidamide)]
# Assay: fraction of microhomology deletions among edited reads; higher = more MH deletions
# Details: mESC; 2uM; 72 h treatment, harvest day 5
row,Target,fraction of microhomology deletions among edited reads
1,"39.0 (DMSO control at this site: 1-bp insertion 0.328, MH deletion 0.371, edited 0.204) CTGCACAGTCACTTAGGATAGGAGAAGATGATGTATAGGGTTTAGTGGGAGATGTTGCAAG",0.287
2,21.0 CGATTGAGAGTCAAACGGGCCAGAAAACTCCGGGAACGGGCCAGAAAACTCCGGGGCATGG,0.127
3,"25.0 (DMSO control at this site: 1-bp insertion 0.017, MH deletion 0.774, edited 0.143) GGGCCTGAATGGTGTGGACATCTACTCGCTGGTGAGCTGGTGACTGAAAACATTCAGTGGC",0.723
4,27.0 CCAGAATTAGAACATATCATCTGGACCCTTTTCCATCTGGACCCTTTTCCAGCACACCCTG,0.174
5,"40.0 (DMSO control at this site: 1-bp insertion 0.072, MH deletion 0.192, edited 0.189) GCGAATCAACTGTTCAACAACAGCAGCAGCCACCTGGAGGACTACAGTGGCCTGTCCGTGT",0.145
6,"42.0 (DMSO control at this site: 1-bp insertion 0.145, MH deletion 0.655, edited 0.132) GGGCTAAACCTATGAGCACAGTAGAACTAAGGGTGGGTGGTGTAGCTAAAGAACTTGACCA",0.607
7,"28.0 (DMSO control at this site: 1-bp insertion 0.035, MH deletion 0.77, edited 0.142) TGGTTCTTCCTTTGTAGAGAGTGTTCATCTGGGAATCTGGGACTTGGATGAGACAATCATT",0.739
8,"2.0 (DMSO control at this site: 1-bp insertion 0.364, MH deletion 0.356, edited 0.125) GGTGCCCCCGAGACCTACGCGAACCGAAATCGATGTCCGGTGCGCAAGCAGGGCTGGCGTC",0.303
9,"4.0 (DMSO control at this site: 1-bp insertion 0.146, MH deletion 0.523, edited 0.125) ACGCCTTAGTGCACGAGTGACGGGATAATGTGGTCTCAGGTAATTGATAGGCTTCCAACTT",0.482
10,46.0 TTAAGAGCAATGTTCACGCAACTTGAAATTATATCTGTGGTCTTCAAATTGTCTTTTGTCA,0.327
11,"31.0 (DMSO control at this site: 1-bp insertion 0.315, MH deletion 0.329, edited 0.026) ACCTCCACAGGCTGGGTGGCCCGGAGGCTGGGCGGCCCGGAGGCTGGGCTGGGCGAGTATC",0.459
12,"29.0 (DMSO control at this site: 1-bp insertion 0.084, MH deletion 0.745, edited 0.133) TTGATGAACTTCCTCTTCTTCTCATGTCTCCGGTCTCCGGTAGGCCACGTGCATGGCCACT",0.686
13,8.0 GCATGCGTGTTTTGGGACAATGTAGTATACATTTGGGAGGCTCTCAGCTTTTCCCAATAAA,0.0826
14,"17.0 (DMSO control at this site: 1-bp insertion 0.112, MH deletion 0.348, edited 0.058) CCATAGCGCGATAAATATGACGGCTCATCCTGTATGACGGCTCATCCTGTATCAACTGTCC",0.38
15,"45.0 (DMSO control at this site: 1-bp insertion 0.017, MH deletion 0.666, edited 0.101) TTACACAGCATGAACTGCTAGGTGATGATGTCAGATTCGGTTTTACTAACTTCTCCAAAAA",0.624
16,"30.0 (DMSO control at this site: 1-bp insertion 0.074, MH deletion 0.67, edited 0.142) GAGCTGGCATGAGTATTTGTGCCACATGGCTCCCACATGGCTCCACATGCAAGTTTGAAAC",0.607
17,"44.0 (DMSO control at this site: 1-bp insertion 0.181, MH deletion 0.512, edited 0.123) ACACATACCTTCTTCGAGGCAGCCAGCATGATGAGACAGGTCTCCCACAAACACATCGTGT",0.491
18,"20.0 (DMSO control at this site: 1-bp insertion 0.349, MH deletion 0.138, edited 0.084) TACAGGTGTAGACTGGTTACGTGGCTGCGGAATTGACTGGTTACGTGGCTGCGGAATTTTG",0.215
19,"43.0 (DMSO control at this site: 1-bp insertion 0.134, MH deletion 0.714, edited 0.104) AGTTTAACTTACTCCGGCCAAAAAAGAACTGCACCTCTGGAGCGGGTTAGTGGTGGTGGTA",0.68
20,"33.0 (DMSO control at this site: 1-bp insertion 0.008, MH deletion 0.771, edited 0.112) CATTAAGAGCAGCTGCCGGCCCCCAAGTGGACAGAGCTGGCCCTGCTGATTCAACAGTGCA",0.706
